Compounds with a hit are over-represented: about 2.2% of the library has one in this group of screens.
EWS-Fli block = blocks EWS/Fli oncoprotein-driven transcription. A673 NR0B1-luciferase reporter, viability-normalised. AID 651661. inhibition, % at 12.6 µM. 350,000 tested, 0.67% active;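 active = mean inhibition of at least 50% after viability correction, with every replicate also passing that limit; inconclusive = mean reaches 50% but only one of two replicates passes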;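 also: firefly luciferase signal divided by Alamar Blue viability fluorescence both relative to DMSO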
PGC1a acetyl inh = lowers PGC1a acetylation signal in U2OS cells; AlphaScreen anti-acetyl-lysine; with virally co-expressed GCN5 acetyltransferase; AID 651687; inhibition, % at 15.6 µM; 350,000 tested, 0.17% active;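 active = every replicate shows inhibition of at least 40%; inconclusive = mean inhibition at least 40% but some replicate below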
TRPM1 prom inh = MITF TRPM1 promoter inhibition in SK-MEL-5 cells | SK-MEL-5 TRPM1 promoter luciferase, 24 h | inhibition, % at 12.5 µM | 330,000 tested, 0.83% active;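 active = mean inhibition across replicates of 60% or more, whatever share of single replicates reaches that level; inconclusive = some that reach 60%, reason not given; inactive = mean inhibition across replicates below 60%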
LGR2 antag = Drosophila LGR2 receptor signaling inhibition; 380,000 tested, 0.35% active; HEK293 LGR2, CRE-luciferase, bursicon-stimulated, 4 h; inhibition, % at 9.99 µM; AID 720647;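 active = drop in luminescence signal, shown as inhibition above about 50% in the replicate tests, limit read from the data, passing the limit was not always enough; inconclusive = probably only some replicates passing the limit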;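 also: agonist challenge used bursicon conditioned medium at about half maximal strength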
PAX8 reporter = lowers PAX8-driven luciferase in RMG-I cells | RMG-I TPO-luciferase reporter, SteadyGlo, 24 h | inhibition, % at 12.6 µM | 360,000 tested, 1.2% active;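 active = mean replicate inhibition at least 60% with every replicate also reaching 60%; inconclusive = only one of the two criteria is met; inactive = mean below 60% and not all replicates reaching 60%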;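 also: luciferase light reporting Pax8 driven TPO promoter activity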
LMP1 NFkB inh = Epstein-Barr LMP1 NF-kappaB reporter inhibition; LMP1-induced NF-kappaB luciferase reporter cells, luminescence; inhibition, % at 12.5 µM; 350,000 tested, 0.69% active; AID 504558; in the data active = inhibition above about 41%; inconclusive = no clear call, values can overlap the other calls
A number is an active result; n = inactive; u = inconclusive; x = no result given; ! = not active in a repeat.

SMILES	EWS-Fli block	PGC1a acetyl inh	TRPM1 prom inh	LGR2 antag	PAX8 reporter	LMP1 NFkB inh
CCOc1cccc(C(=O)Nc2ccc3ccccc3c2)c1	n	x	n	65.9	n	n
Cc1ccc(S(=O)(=O)N(C)C[C@@H]2Oc3ccc(NC(=O)CCCCCC(=O)Nc4ccccc4N)cc3C(=O)N([C@H](C)CO)C[C@H]2C)cc1	x	n	x	n	n	x
Cc1ccc(S(=O)(=O)N[C@@H]2CC[C@H](CCNC(=O)CN3CCOCC3)O[C@H]2CO)cc1	n	n	x	n	n	x
Cc1ccc2c(c1)[nH]c1c(N3CCN(Cc4ccccc4)CC3)ncnc12	x	n	n	x	x	n
C[C@H](CO)N1C[C@H](C)[C@H](CN(C)S(=O)(=O)c2ccc(F)cc2)Oc2ccc(NC(=O)CCN3CCOCC3)cc2C1=O	n	n	x	n	n	x
C=C1CC2(OC1=O)c1ccccc1CCc1ccccc12	52.2	x	107.8	75.9	71.3	n
COc1cccc(C(=O)Nc2ccc(F)cc2F)c1	x	n	n	x	n	n
c1ccc(-n2nnc3c(N4CCOCC4)ncnc32)cc1	x	n	n	83	x	53
COc1cccc2sc(Nc3nc(-c4cc5ccccc5oc4=O)cs3)nc12	x	n	n	n	n	n
CN(C)C(=O)[C@H]1[C@H](CO)[C@H]2Cn3c(cccc3=O)[C@H]2N1CC1CCCCC1	n	n	x	n	x	x
O=[N+]([O-])c1ccc(NN=Cc2ccccc2O)nc1	n	n	n	n	n	n
O=[N+]([O-])c1ccc(N/N=C/c2sc(N3CCOCC3)nc2-c2ccccc2)c(S(=O)(=O)Nc2ccc(Cl)cc2)c1	n	x	72	n	102	55
CCOC(=O)c1cc2c(=Cc3ccc(N(C)C)cc3)c3ccccc3n2[n+]1C	n	x	86.1	n	n	n
CO[C@H]1CN(C)C(=O)c2cc(C#N)ccc2OC[C@@H]2O[C@H](CC[C@H]2OC)CCN(C)C(=O)[C@H]1C	n	n	x	n	n	x
C[C@H](CO)N1C[C@H](C)[C@@H](CN(C)S(C)(=O)=O)Oc2ccc(NC(=O)C3CC3)cc2CC1=O	n	x	x	n	n	x
O=C(Nc1ccc(F)cc1)N[C@H]1CC[C@@H](CCn2cc(C3(O)CCCC3)nn2)O[C@@H]1CO	n	n	x	n	n	x
C/C=C/c1ccc([C@H]2[C@@H](CO)N3C(=O)CN(C(=O)c4cccc(F)c4)C[C@@H]23)cc1	x	n	x	n	x	x
COc1ccccc1-c1nnc2sc(-c3ccc(N(C)C)cc3)nn12	60	n	n	n	n	n
CCCN1[C@@H]2c3ccc(-c4ccncc4)c(=O)n3C[C@@H]2[C@@H](CO)[C@@H]1C(=O)OC	n	n	x	n	x	x
CCOC(=O)c1c(SCCN2CCCCC2)n(-c2ccccc2)c(=S)n(-c2ccccc2)c1=O	79	x	99	n	n	n
O=C1C=CC(=O)c2c(O)c(N3CCN(CCOCCO)CC3)c(Br)c(O)c21	u	x	97	n	97	82
Cc1ccc(S(=O)(=O)Nc2ccc3c(c2)C(=O)N([C@H](C)CO)C[C@@H](C)[C@@H](CN(C)C)O3)cc1	n	n	x	n	n	x
CC(C)NC(=O)Nc1ccc2c(c1)CC(=O)N([C@H](C)CO)C[C@H](C)[C@H](CN(C)Cc1ccccc1)O2	n	n	x	n	n	x
CCOC(=O)c1c(-c2ccc(F)cc2)csc1NC(=O)CN1C(=O)NC2(CCCCC2C)C1=O (centres undefined)	n	n	n	n	99	n
Cc1noc(C)c1NC(=O)N(C)C[C@@H]1Oc2ccc(NS(=O)(=O)c3cccs3)cc2C(=O)N([C@@H](C)CO)C[C@H]1C	n	n	x	n	x	x
SMILES	EWS-Fli block	PGC1a acetyl inh	TRPM1 prom inh	LGR2 antag	PAX8 reporter	LMP1 NFkB inh
C[C@H](CO)N1C[C@H](C)[C@H](CN(C)Cc2ccc3c(c2)OCO3)OCCCC[C@H](C)Oc2ccc(NS(=O)(=O)c3ccc(Cl)cc3)cc2C1=O	n	n	x	n	76	x
Cc1sc2ncnc(Sc3ccccc3C(=O)O)c2c1C	n	n	n	n	n	n
O=C1CN(S(=O)(=O)Cc2ccccc2)C[C@H]2[C@@H](c3ccc(C#Cc4ccc(F)cc4)cc3)[C@@H](CO)N12	n	n	x	n	n	x
C#CC(=O)CC1(CN(Cc2ccccc2)C(=O)OC(C)(C)C)CCCCC1	n	n	n	n	76.2	n
O=C(NCC[C@H]1CC[C@H](NC(=O)c2cccnc2)[C@H](CO)O1)Nc1ccc(F)cc1	n	n	x	n	n	x
O=C(C1CCC1)N1CC(=O)N2[C@H](C1)[C@H](c1ccc(C#Cc3cccc(F)c3)cc1)[C@@H]2CO	n	n	x	n	81.3	x
O=C(c1ccc(CS(=O)Cc2ccccc2Cl)o1)N1CCN(c2cccc(Cl)c2)CC1 (centres undefined)	n	x	n	n	n	69.6
C[n+]1c2n(c3ccccc31)N=C(c1ccc(-c3ccccc3)cc1)CS2	n	n	81.5	n	95.7	n
COc1cc(CN2CCN(Cc3ccccc3C(F)(F)F)CC2)cc(OC)c1OC	n	63	n	n	n	n
COc1ccc(Cc2nc(-c3ccc(NC(=O)c4cccnc4)cc3)no2)cc1	x	n	n	x	x	n
